This is an account of results in PubChem BioAssay (NCI).

The structures appear in SMILES notation. About 83,000 compounds went through this panel and 20% of them were active in at least one assay; those are over-represented in the sample as a whole.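 Compound tested at a single concentration for 48 hours in 96-well plates; a percent growth value below 10 was scored as active.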 Values without a mark were called inactive. Active and inactive are the calls of the source.

The test concerns HL-60(TB) leukemia. In words: NCI-60 one-dose screen, 48 h (100 = growth as untreated, 0 = no growth, -100 = all killed). The conditions noted are these: 10 µM unless noted.
Regarding `Cc1cc(Nc2ncc(Cl)c(Nc3ccccc3S(=O)(=O)C(C)C)n2)c(OC(C)C)cc1C1CCNCC1`, the growth is -65% (active).

For `O=S(=O)(NCCNc1nccc(-c2c(-c3ccc(F)c(O)c3)nc3sccn23)n1)c1ccc(F)cc1`, the growth is 12.7%. Then `O=Cc1cc2ccccc2nc1Nc1nccs1`, with 99.5%; and `O=C1/C(=N/O)CCc2ccccc21`, with 59.1%; and `O=c1oc2ccccc2cc1-c1csc(N=Nc2c(O)[nH]c3ccc(Br)cc23)n1`, with 106%. Then `CC(=O)[C@H]1CC[C@]2(C)[C@@H]1CC[C@@H]1[C@@]3(C)C/C(=C/c4cccnc4)C(=O)C(C)(C)[C@@H]3CC[C@]12C`, with 8.47% (active); and `CCOC(=O)CSc1nc2sc3c(c2c(=O)n1-c1ccccc1)CCCCC3`, with 109%; and `CCOC(=O)C1=CSC2=NC3=C(CCC/C3=C\c3ccc(Cl)cc3)C(c3ccc(Cl)cc3)N12` (stereo not given), with 79.7%. The same measure for `Cc1cccc(Cl)c1NC(=O)c1cnc(Nc2cc(N3CCOCC3)cc(S(C)(=O)=O)c2)s1`: 110%; for `NC(=NCCCOc1ccc(F)cc1)Nc1ccc(Cl)c(Cl)c1`: 48.2%; for `Cc1ccc(CNc2c3ccccc3nc3cc(NC(=O)CCN4CCCC4)ccc23)cc1`: -64.3% (active). Take `N#CC(=C1SCS1)[N+](=O)[O-]`: the growth was -4.02% (active). The same measure for `COc1cc2c(c(OC)c1OC)CCc1cnoc1-2`: 114%; for `Cc1cc(-c2ccccc2)nc2ccccc12`: 90.8%. For `CCCCCCC/C=C/[C@H]1O[C@]23C(=O)C[C@@]4(C[C@@H](OC5OC(CO)C(O)C(O)C5O)C[C@@H]4[C@H]2C=C1C)OC3=O` (stereo not given in full), the growth was -13.1% (active).

On to `COCCn1cc(-c2csc(-c3c[nH]c4ccccc34)n2)c2cccnc21`, for which the growth is 14.1%. The same measure for `Cn1c(=O)c2c(nc(Br)n2CC(=O)Nc2ccc(F)cc2)n(C)c1=O`: 95.3%. The same measure for `COc1ccc2cc(Cn3cc[n+](Cc4ccc5ccccc5c4)c3)ccc2c1`: -46.6% (active); for `CN1CCN(CC(=O)Nc2nc(-c3cccc(NS(=O)(=O)c4cccc5c(N(C)C)cccc45)c3)cs2)CC1`: 23.3%; for `Cc1cc(N2CCCCCC2)nc(N2CCN(CC(=O)Nc3ccc4c(ccn4Cc4ccccc4)c3)CC2)n1`: 23.4%. The same measure for `COc1ccc(-c2cc(NC(=O)Nc3ccc4ncsc4c3)no2)cc1`: 90.8%; for `C#CC(C)(O)[C@@H]1C[C@H](CC(=O)O)C1(C)C` (stereo not given in full): 113%. In the case of `O=c1c2c(c(=O)n1O)c1c3ccc[nH]c3nc1c1nc3[nH]cccc3c12`, the growth was 81%. Consider `CCOc1ccncc1[N+](=O)[O-]`, for which the growth was 103%.

Regarding `CCOC(=O)C(=O)C=P(c1ccccc1)(c1ccccc1)c1ccccc1`, the growth was 103%.

`Nc1ccc(Oc2ccccc2)c(Cl)c1`: the growth was 119%. The same measure for `COc1ccc(C2NC(=O)C(C#N)c3c2sc2c(F)cccc32)c(OC)c1` (stereo not given): 56.9%. The same measure for `Cn1cc(-c2csc(-c3c[nH]c4ccc(F)cc34)n2)c2ccnc(Cl)c21`: 72%; for `CSc1nc(N)c(NS(=O)(=O)c2ccc(C(C)=O)cc2)c(=O)[nH]1`: 108%; for `O=C1C=C(O)C(=O)C(CC2=C(O)C(=O)C=C(O)C2=O)=C1O`: 102%.

As for `COC(=O)c1ccc2[nH]c(O)c(C(=Nc3ccc(N(C)C(=O)CN4CCN(C)CC4)cc3)c3ccc(CCO)cc3)c2c1`, the growth is 7.24% (active). Regarding `C=CC1=C(C(=O)O)N2C(=O)[C@@H](NC(=O)/C(=N\O)c3csc(N)n3)[C@H]2SC1` (stereo in doubt), the growth is 118%. Then `CCc1nc2ccccc2[nH]1`, with 105%. Then `O=C(COCc1c(-c2ccccc2)no[n+]1[O-])Nc1nc(-c2ccc(Cl)cc2)cs1`, with 119%; and `COc1cccc(-c2nn(-c3ccccc3)cc2-c2ccnc(NCCNC(=O)c3ccccc3)c2)c1`, with 25.2%; and `N#CC1(C#N)C2=C(CCCC2)NC(c2c(F)cccc2Cl)C1(C#N)C#N` (stereo not given), with 6.9% (active).

With `CC1CN(C2CCCCC2)C(=O)NC1=O` (stereo not given), the growth was 75.8%. Then `OC(COc1ccccc1Cl)CN1CCN(c2ccc(Cl)cc2)CC1` (stereo not given), with 109%; and `CCN(C(=O)Nc1ccccc1Cl)c1ccccc1`, with 113%. Then `CN(C)c1ccc(N=Nc2ccc3ccccc3c2)cc1`, with 61.6%.
